Assay outcomes deposited in PubChem by The Scripps Research Institute Molecular Screening Center.
ADAM17 inh: ADAM17 inhibitors, primary screen, biochemical, QFRET | recombinant ADAM17, EDANS/DABCYL FRET peptide cleavage | inhibition, % at 6.95 µM | 370,000 compounds, 0.83% hits | AID 720648, 2013;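 active means inhibition above the mean of compounds lying between control limits plus 3 SD, set per campaign, cut at about 8.5% in these data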;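 further: 0% = DMSO-only wells as the low control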
PLCg1 inh: PLC-gamma1 enzyme inhibitors, primary screen, biochemical, fluorescence, purified enzyme; fluorogenic substrate; inhibition, % at 12.2 µM; 370,000 compounds, 0.84% hits; AID 720700, 2013
sPLA2-III inh: human group III sPLA2 inhibitors, primary screen, biochemical, QFRET, BODIPY PC-A2 liposome substrate | Group 3 secretory phospholipase A2 (Homo sapiens), Q9NZ20 | QFRET BODIPY PC-A2 liposome hydrolysis, fluorescence | inhibition, % at 12.2 µM | 370,000 compounds, 0.56% hits | AID 743126, 2013;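 active means inhibition above mean plus 3 SD of compounds lying within the high and low control bounds, cut at about 19% in these data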;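 further: 0% = median of test compound wells and 100% = no enzyme DMSO wells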
PLC-beta3 inh: human PLC-beta3 inhibitors, primary screen, biochemical, fluorescence; 1-phosphatidylinositol 4,5-bisphosphate phosphodiesterase beta-3 (Homo sapiens), Q01970; Purified PLC-beta3, fluorogenic substrate; inhibition, % at 12.2 µM; 370,000 compounds, 0.18% hits; AID 720704, 2013; in the data active means inhibition above about 11%;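 further: 0% = median of compound wells on plate and 100% = full blocker control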
KLK7 zymogen act: proKLK7 zymogen activators, primary screen, biochemical, fluorescence intensity | Kallikrein-7 (Homo sapiens), P49862 | purified proKLK7, EDANS-DABCYL substrate fluorescence; 100% is mature enzyme control, 0% vehicle | activation, % at 7 µM | 370,000 compounds, 0.9% hits | AID 652039, 2013;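 active means activation above the mean of all tested compounds plus 3 SD, computed per campaign excluding outliers beyond control limits, cut at about 13% in these data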
ADAM10 inh: human ADAM10 inhibitors, primary screen, biochemical, QFRET, HTS. Disintegrin and metalloproteinase domain-containing protein 10 (Homo sapiens), O14672. recombinant ADAM10, EDANS/DABCYL FRET peptide cleavage, 3 h. inhibition, % at 7 µM. 370,000 compounds, 0.62% hits;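 active means inhibition above a per-campaign cutoff equal to the mean of compounds falling between control-based bounds plus 3 SD, cut at about 20% in these data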;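 further: 0% = DMSO wells while the 100% control is not disclosed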
Target sequence (O14672 214-748 limits assumed): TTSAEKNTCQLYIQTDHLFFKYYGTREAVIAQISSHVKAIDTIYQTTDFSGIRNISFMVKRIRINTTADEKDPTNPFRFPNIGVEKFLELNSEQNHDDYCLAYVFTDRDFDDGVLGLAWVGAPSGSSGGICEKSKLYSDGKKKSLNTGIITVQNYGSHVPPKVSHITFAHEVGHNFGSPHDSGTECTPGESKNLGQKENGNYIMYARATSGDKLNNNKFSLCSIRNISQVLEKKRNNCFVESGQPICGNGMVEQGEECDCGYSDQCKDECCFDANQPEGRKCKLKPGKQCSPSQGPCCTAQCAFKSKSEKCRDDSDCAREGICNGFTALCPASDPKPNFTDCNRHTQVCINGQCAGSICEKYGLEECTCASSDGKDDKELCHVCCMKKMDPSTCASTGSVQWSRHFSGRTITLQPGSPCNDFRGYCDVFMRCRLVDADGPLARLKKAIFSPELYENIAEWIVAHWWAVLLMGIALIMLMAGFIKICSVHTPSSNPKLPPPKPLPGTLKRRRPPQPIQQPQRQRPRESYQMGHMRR
PLCgamma1 ctr: PLC-gamma1 enzyme inhibitors, counter-screen for PLC-beta3 inhibitor project, biochemical, fluorescence; shares compounds with PLCg1 inh; purified PLC-gamma1, fluorogenic substrate; AID 743258, 2014; inhibition, % at 12.3 µM; 3,300 compounds, 3.1% hits
PLCbeta3 conf: PLC-beta3 inhibitor confirmation, biochemical, fluorescence, purified enzyme; 3,300 compounds, 1% hits; fluorogenic substrate fluorescence; AID 743261, 2014; inhibition, % at 12.3 µM; shares compounds with PLCg1 inh; in the data active means inhibition above about 11%
An asterisk follows results filed as active; / = no result shown; ! = repeats disagree. A selection: hits, their analogues and other compounds. The true share with any hit is near 3.4%. Unless noted, no stated cut-off is given here; in the data, active means inhibition above about 9.5%; inactive means the rest.

SMILES	ADAM17 inh	PLCg1 inh	sPLA2-III inh	PLC-beta3 inh	KLK7 zymogen act	ADAM10 inh	PLCgamma1 ctr	PLCbeta3 conf
Cc1[nH]nc2c1C(c1ccc(O)cc1)C1=C(CC(C)(C)CC1=O)N2 (configuration not stated)	-33	-56	4	-68	0	-96	/	/
CCN(CC)CCCNC(=O)c1cn(C(C)c2ccccc2)nn1 (configuration not stated)	5	-3	1	0	0	-9	/	/
O=S(=O)(c1ccc(Br)s1)N1CCC(c2nc3ccccc3o2)CC1	1	0	6	1	0	-8	/	/
CCCCN1C(=O)NC(NC(=O)c2ccco2)(C(F)(F)F)C1=O (configuration not stated)	2	0	-2	4	0	-3	/	/
CCOc1ccc(C)cc1S(=O)(=O)Nc1cccnc1	4	9.8*	-5	4	-1	8	-20	-2
COc1ccc(CN2C(=O)CN=C2Nc2cccc(C)c2C)cc1	5	9.8*	10	6	0	8	-4	-1
Clc1ccc(C2CSc3c4ncnc-4ncn32)cc1 (configuration not stated)	4	11*	-16	3	1	6	-8	-1
O=C(CNS(=O)(=O)c1ccccc1)OCC(=O)c1ccc(Br)cc1	-1	2	0	-3	1	3	/	/
c1ccc(-n2nnnc2OCCOc2nnnn2-c2ccccc2)cc1	2	14*	7	9	0	6	4	1
CN1C(=O)[C@@](O)(c2cn(C)c3ccccc23)c2cc(F)ccc21	3	3	1	12*	0	7	-6	-3
CN1[C@H](Cc2ccccc2)COc2cccc(N3CCCC3)c2S1(=O)=O	-3	-3	2	-5	1	-1	/	/
COC(=O)C1=C(C)N(Cc2ccc(Br)cc2)C(=S)NC1c1ccc(OC)cc1 (configuration not stated)	1	3	2	0	0	8	/	/
CC1C(c2ccccc2)OCCN1C(=S)NC(=O)c1ccccc1 (configuration not stated)	4	1	-2	15*	0	-7	-6	-1
CCOC(=O)COc1ccc(S(=O)(=O)N2CCN(c3ccc(OC)cc3)CC2)cc1	-5	9.5*	8	-2	0	3	1	2
C[C@]12CCC(O)CC1=CCC1C2CC[C@]2(C)/C(=N\NC(N)=S)CCC12 (some centres not stated)	2	12*	12	-3	0	5	-3	-1
CC(=O)N1CCC(C(=O)Nc2ccc(S(=O)(=O)N3CCC(C)CC3)cc2)CC1	-4	9.6*	-5	0	0	8	-1	0
O=S(=O)(CC1NCCc2ccccc21)NCc1ccc(F)cc1 (configuration not stated)	-3	2	13	2	0	-4	/	/
Clc1cccc(Cl)c1OCCCCN1CCCCC1	-1	12*	0	-3	0	-3	2	0
CCC(=O)N1CC2(CC(c3cccc(NC(=O)CC(c4ccccc4)c4ccccc4)c3)=NO2)C[C@H]1C(N)=O (some centres not stated)	4	1	-24	-1	0	7	/	/
Cc1ccc2nc3n(c(=O)c2c1)-c1ccccc1C(=O)NC3Cc1ccc(O)cc1 (configuration not stated)	8	10*	-12	5	0	12	-6	-7
CC(Nc1nc(-c2ccccc2O)nc2ccccc12)c1ccccc1 (configuration not stated)	2	-125	-21	-188	-32	0	/	/
CSc1ncc(CN2CCc3c([nH]c4ccccc34)C2C(C)(C)C)cn1 (configuration not stated)	-24	-50	-9	-64	7	-62	/	/
COC(=O)[C@H](CC(C)C)N(Cc1cn(Cc2ccc(C)cc2)nn1)S(=O)(=O)c1ccccc1Br	5	1	-10	0	1	11	/	/
COc1cccc(NC(=O)Nc2c(-c3ccc(F)cc3)nc3ncccn23)c1	-66	-325	0	-397	2	-204	/	/
COc1ccc(C(CNC(=O)c2cc3ccccc3o2)N2CCCC2)cc1 (configuration not stated)	-5	11*	6	-12	0	3	-8	-4
SMILES	ADAM17 inh	PLCg1 inh	sPLA2-III inh	PLC-beta3 inh	KLK7 zymogen act	ADAM10 inh	PLCgamma1 ctr	PLCbeta3 conf
CC(C)Sc1nc2c(c(=O)[nH]1)C(c1cccs1)C1=C(CC(C)(C)CC1=O)N2 (configuration not stated)	-18	-30	-9	-40	-1	-78	/	/
CCCOc1ccc(Oc2cc(C)nc(SC)n2)nn1	3	7	9	13*	0	4	-8	-2
COCCN1C(=O)C2=C(C1=O)C1N(C)c3ccccc3[C@@]13C[C@@H](CO)N(C(=O)CCC(=O)OC)C3=N2 (some centres not stated)	-2	-4	-3	1	1	-4	/	/
Nc1ccc2c(c1)C(=O)c1ccc(N)cc1-2	-3	4	4	-1	0	-5	/	/
CCOC(=O)c1c(CC(C)C)csc1NC(=O)C(C)C	-3	3	2	2	0	-1	/	/
O=C(COc1cccc(OC(F)F)c1)Nc1ccc(SC(F)F)cc1	6	-5	-16	-3	0	14	/	/
Cc1ccc(S(=O)(=O)Nc2ccc3c(c2)CCC3)cc1C	6	13*	8	-3	0	-7	1	0
CC(=O)Nc1ccc(S(=O)(=O)NCC2CCC(C(=O)N3CCCCC3)CC2)cc1 (configuration not stated)	-4	9.9*	8	-8	0	6	-4	-3
CC(C)NC(=S)N/N=C/c1cccs1	5	11*	16	6	1	5	3	1
CCCNC(=O)COC(=O)CCC(=O)c1ccc(F)cc1	1	9.8*	6	7	-1	13	-2	-7
CCc1cccc(NS(=O)(=O)c2c(C)n[nH]c2C)c1	0	9.8*	-29	4	0	18	-4	-2
